In assay [1] the target is 6-phosphogluconate dehydrogenase, decarboxylating (Homo sapiens) (UniProt P52209). Kind of assay: inhibition of human phosphogluconate dehydrogenase – biochemical, recombinant enzyme, NADPH absorbance, primary screen (AID 1159550). The settings on record: recombinant 6PGD, NADPH absorbance 341 nm; at 10 µM; stronger effect = higher value.
Assay [2] addresses NAD(+) hydrolase SARM1 (Homo sapiens) (UniProt Q6SZW1). Kind of assay: blocking NAD cleavage by SARM1 SAM-TIR – cell lysate, NAD-Glo luminescence (AID 1508614;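 active = compound whose remaining NAD level is above about 45 nM, limit read from the data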;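 note: higher remaining NAD means stronger inhibition of SARM1 NADase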). To be noted: SAM-TIR HEK293T lysate NADase, at 1 µM, stronger effect = higher value.
The target in assay [3] is Mitogen-activated protein kinase 7 (Homo sapiens) (UniProt Q13164). Kind of assay: Gal4-ERK5 driven luciferase induction – cell-based, HTS, primary screen (AID 1508626;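 active = luciferase signal above three times the same-plate solvent-only control wells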;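 note: luciferase driven by Gal4-ERK5 fusion binding five Gal4 sites before minimal TATA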). To be noted: HeLa Gal4-ERK5 transactivation, 18 h, at 5 µM, stronger effect = higher value.
Assay [4] in a line: MELAS cybrid and Rieske KO viability enhancers – cell-based, MELAS cybrids, Rieske KO mouse fibroblasts, CellTiter-Glo, primary screen (AID 1508586;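 active = mean z-score across replicates of 1.96 or higher in either the MELAS or the Rieske mutant cell line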;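 note: z relative to plate mean and SD of compound and empty wells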). The settings on record: low glucose. (Cellular ATP, detected with luciferase, serves as a proxy for viable cell number.)
Assay [5] can be described thus: compounds altering viability of human ES cells (AID 493140; call rule not given here;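 note: cells exposed to compounds for four days before counting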). The settings on record: human embryonic stem cell survival screen; stronger effect = higher value.
Assay [6] is described as follows: P. berghei load reduction in hepatocytes – cell-based, HepG2, luciferase luminescence, HepG2 viability, primary screen (AID 624349; in the data active = parasite load remaining mostly below about 12%, no sharp cut-off; inactive = mostly above about 10%;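 note: 100% = mean of DMSO negative control wells on the same plate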). To be noted: P. berghei liver stage in HepG2, luciferase luminescence, concentration not given here; parasite load remaining: stronger effect = lower value; viability: measured here: HepG2 viability without parasites.
Assay [7] can be described thus: viability loss with induced miR-34 in A549 – imaging, A549 dox-inducible miR-34, nuclei and caspase counts, primary screen (AID 1347080;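 active = compounds whose cell count with miR-34 switched on is under 0.7 times the count with it off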). To be noted: A549 miR-34 inducible, Hoechst nuclei count, 48 h.
A short description of assay [8]: compounds altering circadian rhythm period length – cell-based, LOPAC library, luminescence reporter (AID 2774; call rule not given here;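 note: values are relative to mean of DMSO wells on each plate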). To be noted: circadian reporter cells, at 7 µM, actives lie on both sides.
Assay [9] in a line: galactose survival enhancers in mitochondrial complex I cybrids – cell-based, galactose medium, ATP luminescence, primary screen (AID 1645843;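 active = z-score of at least 1.8 in each of two replicates, scored against plate mean and spread of sample wells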;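 note: positive z means more ATP and so rescue of galactose-driven cybrid death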). To be noted: complex I mutant cybrid cells, 72 h, stronger effect = higher value.
Setting [10] is: MELAS cybrid survival, CellTiter-Glo 48 h, stronger effect = higher value.
Setting [11] is: Rieske KO mouse fibroblast survival, CellTiter-Glo 72 h.
The mark [12] stands for this setting: stronger effect = lower value, cell number ratio, induced over uninduced.
The mark [13] stands for this setting: measured here: relative caspase fold change +Dox/-Dox.
[14] abbreviates: measured here: total cells with miR-34 induction, stronger effect = lower value.
Where [15] appears, read: measured here: total cells without miR-34 induction.

The source made the active and inactive calls.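 Rule for the calls, unless noted: active = at least 20% inhibition of 6-phosphogluconate dehydrogenase activity; inactive = the rest.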

Chain of NAD(+) hydrolase SARM1 (Homo sapiens) (Q6SZW1 whole entry, looked up, the tested form may be a part): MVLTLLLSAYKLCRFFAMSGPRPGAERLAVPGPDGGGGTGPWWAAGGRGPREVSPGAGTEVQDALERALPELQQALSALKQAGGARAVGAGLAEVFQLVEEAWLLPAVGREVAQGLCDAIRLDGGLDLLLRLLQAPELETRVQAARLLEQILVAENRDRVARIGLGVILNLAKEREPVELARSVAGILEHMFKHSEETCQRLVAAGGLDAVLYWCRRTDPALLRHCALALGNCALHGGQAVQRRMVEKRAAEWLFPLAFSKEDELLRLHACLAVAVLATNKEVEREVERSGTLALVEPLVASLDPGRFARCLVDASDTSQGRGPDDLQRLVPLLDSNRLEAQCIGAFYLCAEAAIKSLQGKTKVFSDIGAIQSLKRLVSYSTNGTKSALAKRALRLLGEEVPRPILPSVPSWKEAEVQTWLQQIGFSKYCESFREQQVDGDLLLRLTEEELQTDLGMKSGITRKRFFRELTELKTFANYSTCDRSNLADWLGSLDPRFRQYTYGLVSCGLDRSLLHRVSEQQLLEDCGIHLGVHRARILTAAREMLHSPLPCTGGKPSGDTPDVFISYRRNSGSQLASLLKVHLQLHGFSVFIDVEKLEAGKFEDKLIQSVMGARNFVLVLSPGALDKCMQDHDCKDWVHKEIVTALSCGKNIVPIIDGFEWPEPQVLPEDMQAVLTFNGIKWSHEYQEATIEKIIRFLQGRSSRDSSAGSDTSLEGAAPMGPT
Chain of Mitogen-activated protein kinase 7 (Homo sapiens) (Q13164 whole entry, looked up, the tested form may be a part): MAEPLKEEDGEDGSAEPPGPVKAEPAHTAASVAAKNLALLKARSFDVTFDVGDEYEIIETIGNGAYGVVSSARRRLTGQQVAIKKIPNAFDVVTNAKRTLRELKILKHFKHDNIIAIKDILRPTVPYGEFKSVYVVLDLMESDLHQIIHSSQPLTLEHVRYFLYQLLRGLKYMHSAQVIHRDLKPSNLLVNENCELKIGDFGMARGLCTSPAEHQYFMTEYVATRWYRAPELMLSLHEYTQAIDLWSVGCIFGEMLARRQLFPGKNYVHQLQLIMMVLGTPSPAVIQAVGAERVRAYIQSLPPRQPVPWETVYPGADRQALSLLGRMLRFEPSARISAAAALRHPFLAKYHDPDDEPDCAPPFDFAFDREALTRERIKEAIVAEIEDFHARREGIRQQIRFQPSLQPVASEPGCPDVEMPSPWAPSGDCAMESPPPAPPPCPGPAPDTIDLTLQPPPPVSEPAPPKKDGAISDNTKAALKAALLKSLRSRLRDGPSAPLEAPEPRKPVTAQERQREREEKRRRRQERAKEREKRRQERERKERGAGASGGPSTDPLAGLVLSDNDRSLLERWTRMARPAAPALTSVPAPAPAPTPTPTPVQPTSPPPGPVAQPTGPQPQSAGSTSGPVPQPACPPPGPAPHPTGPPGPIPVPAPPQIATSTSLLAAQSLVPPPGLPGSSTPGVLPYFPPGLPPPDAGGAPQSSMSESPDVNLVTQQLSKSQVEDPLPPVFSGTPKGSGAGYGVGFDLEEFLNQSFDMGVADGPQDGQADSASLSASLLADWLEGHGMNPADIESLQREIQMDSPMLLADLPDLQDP
Chain of 6-phosphogluconate dehydrogenase, decarboxylating (Homo sapiens) (P52209 whole entry, looked up): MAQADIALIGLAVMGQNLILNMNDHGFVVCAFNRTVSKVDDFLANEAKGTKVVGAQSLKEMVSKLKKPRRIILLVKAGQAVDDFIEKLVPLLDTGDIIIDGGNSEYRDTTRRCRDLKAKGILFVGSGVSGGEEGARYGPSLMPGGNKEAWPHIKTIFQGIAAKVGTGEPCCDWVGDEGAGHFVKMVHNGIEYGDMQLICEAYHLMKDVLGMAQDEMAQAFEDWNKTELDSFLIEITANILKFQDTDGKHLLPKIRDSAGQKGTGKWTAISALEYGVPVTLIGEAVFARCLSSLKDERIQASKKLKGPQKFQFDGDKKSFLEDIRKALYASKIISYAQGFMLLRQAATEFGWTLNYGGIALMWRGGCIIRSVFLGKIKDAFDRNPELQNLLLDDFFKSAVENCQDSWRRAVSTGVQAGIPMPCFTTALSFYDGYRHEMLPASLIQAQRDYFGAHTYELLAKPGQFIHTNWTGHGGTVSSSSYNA

On to `CC[C@H]1OC(=O)[C@H](C)C(=O)[C@H](C)[C@@H](O[C@@H]2O[C@H](C)C[C@H](N(C)C)[C@H]2O)[C@](C)(OC)C[C@@H](C)C(=O)[C@H](C)[C@H]2N(CCCCn3cnc(-c4cccnc4)c3)C(=O)O[C@]12C`, for which the inhibition in assay [1] is -10.3% (inactive). The remaining NAD in [2] is 10 nM (inactive). In assay [3], the luciferase signal is 48 AU (inactive).
In the case of `NC[C@H]1O[C@H](O[C@H]2[C@H](O[C@@H]3O[C@H](CO)[C@@H](O)[C@H]3O)[C@@H](O)[C@H](N)C[C@@H]2N)[C@H](N)[C@@H](O)[C@@H]1O`, in assay [1], the inhibition is -2.01% (inactive). Besides, the remaining NAD in [2] is 10 nM (inactive). Further, the luciferase signal in assay [3] is 40 AU (inactive).
Regarding `CC(=O)OCC(=O)[C@@]12OC3(CCCC3)O[C@@H]1C[C@H]1[C@@H]3CCC4=CC(=O)C=C[C@]4(C)[C@@]3(F)[C@@H](O)C[C@@]12C`, the inhibition in assay [1] was 2.31% (inactive). For the same compound, the z-score in assay [4] (setting [10]) was 0.316 (inactive); in assay [4] (setting [11]), 0.335. Besides, the remaining NAD in assay [2] was 10 nM (inactive). The luciferase signal in assay [3] was 44 AU (inactive).
On to `CC(C)CCC[C@@H](C)[C@H]1CC[C@H]2[C@@H]3CC=C4C[C@@H](O)CC[C@]4(C)[C@H]3CC[C@]12C`, for which, in [1], the inhibition was 2.5% (inactive). Further, in assay [2], the remaining NAD is 10 nM (inactive). Also, the luciferase signal in [3] is 52 AU (inactive).
In the case of `C=C1C[C@]23C[C@@]1(O)CC[C@H]2[C@@]12C=C[C@H](O)[C@@](C)(C(=O)O1)[C@H]2[C@@H]3C(=O)O`, the survival in [5] was 1.25 (inactive). For the same compound, the parasite load remaining in [6] was 101% (inactive). Besides, the viability in [6] was 80.4%. Moreover, the inhibition in assay [1] was -0.284% (inactive). Further, the fold change was 0.973 (inactive) in [7] (setting [12]) and 0.674 in [7] (setting [13]). Also, the cell count in assay [7] (setting [14]) turned out to be 8110; in [7] (setting [15]) it was 8340. In addition, the luciferase signal in [3] is 40 AU (inactive).
As to `CO/N=C(\C(=O)N[C@@H]1C(=O)N2C(C(=O)O)=C(CSc3nc(=O)c(O)nn3C)CSC12)c1csc(N)n1` (some centres undefined), the period change in assay [8] was 0.08 h (inactive). Further, the inhibition in [1] was -13.8% (inactive). In addition, the fold change in assay [7] (setting [12]) is 1.02 (inactive); in [7] (setting [13]), 1.74. The cell count was found to be 10200 in [7] (setting [14]) and 9980 in assay [7] (setting [15]). Besides, the z-score in [9] is 0.175 (inactive).
Consider `CC(C)CCC[C@@H](C)[C@H]1CC[C@H]2C3=CC[C@H]4C[C@@H](O)CC[C@]4(C)[C@H]3CC[C@]12C`, for which the inhibition in assay [1] was 4.86% (inactive). The luciferase signal in assay [3] was 56 AU (inactive).
In the case of `C=C(C)[C@@H]1CC[C@]2(CO)CC[C@]3(C)[C@H](CC[C@@H]4[C@@]5(C)CC[C@H](O)C(C)(C)[C@@H]5CC[C@]43C)[C@@H]12`, the parasite load remaining in [6] is 104% (inactive). The viability in assay [6] came to 78.6%. In assay [1], the inhibition was 1.58% (inactive). Further, the fold change was 0.941 (inactive) in assay [7] (setting [12]) and 0.65 in assay [7] (setting [13]). Besides, the cell count in assay [7] (setting [14]) worked out at 8530; in [7] (setting [15]), 9060. Moreover, the luciferase signal in [3] was 44 AU (inactive).
For `CC(=O)OCC(=O)[C@@]1(O)CC[C@H]2[C@@H]3CCC4=CC(=O)CC[C@]4(C)[C@@]3(F)[C@@H](O)C[C@@]21C`, the survival in assay [5] is 16.7 (inactive). Further, in assay [6], the parasite load remaining was 136% (inactive) and the viability was 91.3%. Moreover, in assay [1], the inhibition is -10.7% (inactive). In addition, the remaining NAD in assay [2] was 10 nM (inactive). The luciferase signal in assay [3] was 84 AU (inactive).
Turning to `Nc1nc(N)c2nc(CNc3ccc(C(=O)N[C@@H](CCC(=O)O)C(=O)O)cc3)cnc2n1`, the inhibition in [1] is -4.2% (inactive). The remaining NAD in [2] was 10 nM (inactive).
With `C1CCN2C[C@@H]3C[C@H](CN4CCCC[C@@H]34)[C@H]2C1`, the parasite load remaining in [6] is 83.5% (inactive). Moreover, the viability in assay [6] was found to be 82.9%. The inhibition in [1] is 11% (inactive). Also, the fold change in [7] (setting [12]) was 0.85 (inactive); in assay [7] (setting [13]), 3.93. In addition, the cell count in [7] (setting [14]) came out at 10700; in assay [7] (setting [15]) it was 12500. The luciferase signal in [3] is 68 AU (inactive).
Consider `COC(=O)C[C@H]1C(C)(C)[C@@H](O)[C@@H]2CC3=C4C=C(OC)O[C@@H](c5ccoc5)[C@]4(C)CCC3[C@@]1(C)C2=O` (some centres undefined), for which, in [1], the inhibition is 1.56% (inactive). Moreover, the luciferase signal in assay [3] is 28 AU (inactive).
Take `CC[C@@H](C(=O)[C@@H](C)[C@@H](O)[C@H](C)CCc1ccc(C)c(O)c1C(=O)O)[C@H]1O[C@](CC)([C@H]2CC[C@](O)(CC)[C@H](C)O2)C[C@@H]1C`: in [6], the parasite load remaining was -0.295% (active). The viability in assay [6] stood at 110%. The inhibition in assay [1] is -6.18% (inactive). Besides, the fold change was 1.02 (inactive) in assay [7] (setting [12]) and 1.03 in [7] (setting [13]). Further, the values for the cell count in assay [7] (setting [14]) and in assay [7] (setting [15]) were 2440 and 2390, respectively. Further, the luciferase signal in assay [3] was 44 AU (inactive).
`CN1[C@@H]2CC[C@H]1CC(OC(c1ccccc1)c1ccccc1)C2` (some centres undefined): the inhibition in assay [1] was 13.6% (inactive). Also, the results for the z-score in assay [4] (setting [10]) and in [4] (setting [11]) were -0.23 (inactive) and 0.0522, respectively. Further, in assay [3], the luciferase signal was 52 AU (inactive).
`COc1cc(OC)c2c(=O)c(OC)c(-c3ccc(OC)c(OC)c3)oc2c1`: in assay [1], the inhibition was 1.73% (inactive). Also, in assay [3], the luciferase signal was 68 AU (inactive).
In the case of `COc1ccc(C(C)=O)c(OC)c1`, the inhibition in assay [1] was -3.95% (inactive). The luciferase signal in [3] is 76 AU (inactive).

Broadly, the inhibition is the relative decrease from the control value, in per cent. As a reminder, the viability is a read-out of living cells in per cent, often relative to untreated cells.

These data come from PubChem BioAssay.
